# Key:
# [1] = target: Sphingosine kinase 1 (Homo sapiens) (UniProt Q9NYA1); settings: at 1 µM;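 further: mean SPHK1 inhibition value reported from the GSK PKIS kinase panel screen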
# [2] = target: T1, Sphingosine kinase 2 (Homo sapiens) (UniProt Q9NRA0); settings: at 0.1 µM
# T1 sequence (whole entry): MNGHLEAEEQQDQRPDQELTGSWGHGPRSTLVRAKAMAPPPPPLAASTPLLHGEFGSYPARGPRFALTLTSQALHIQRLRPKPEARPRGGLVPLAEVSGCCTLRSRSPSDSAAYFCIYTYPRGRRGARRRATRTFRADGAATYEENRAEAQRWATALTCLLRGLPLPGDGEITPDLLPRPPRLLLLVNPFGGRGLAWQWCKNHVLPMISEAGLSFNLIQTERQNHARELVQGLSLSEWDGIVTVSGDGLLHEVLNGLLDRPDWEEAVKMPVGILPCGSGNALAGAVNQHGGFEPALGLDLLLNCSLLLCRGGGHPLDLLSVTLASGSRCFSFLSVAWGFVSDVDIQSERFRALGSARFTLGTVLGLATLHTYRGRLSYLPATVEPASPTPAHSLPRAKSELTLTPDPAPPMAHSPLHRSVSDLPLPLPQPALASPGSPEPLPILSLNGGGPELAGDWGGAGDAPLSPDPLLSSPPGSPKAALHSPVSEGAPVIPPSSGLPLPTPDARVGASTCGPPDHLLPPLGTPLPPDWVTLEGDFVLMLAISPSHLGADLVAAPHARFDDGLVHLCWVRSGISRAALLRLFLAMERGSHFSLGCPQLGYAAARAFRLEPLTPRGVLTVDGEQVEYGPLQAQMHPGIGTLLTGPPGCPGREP
# [3] = target: T1, Sphingosine kinase 2 (Homo sapiens); settings: at 1 µM
# [4] = target: Casein kinase II subunit alpha (Homo sapiens) (UniProt P68400); settings: at 0.1 µM
# [5] = target: Casein kinase II subunit alpha (Homo sapiens) (UniProt P68400); settings: at 1 µM
# [6] = target: T2, Inhibitor of nuclear factor kappa-B kinase subunit alpha (Homo sapiens) (UniProt O15111); settings: at 0.1 µM
# T2 sequence (whole entry): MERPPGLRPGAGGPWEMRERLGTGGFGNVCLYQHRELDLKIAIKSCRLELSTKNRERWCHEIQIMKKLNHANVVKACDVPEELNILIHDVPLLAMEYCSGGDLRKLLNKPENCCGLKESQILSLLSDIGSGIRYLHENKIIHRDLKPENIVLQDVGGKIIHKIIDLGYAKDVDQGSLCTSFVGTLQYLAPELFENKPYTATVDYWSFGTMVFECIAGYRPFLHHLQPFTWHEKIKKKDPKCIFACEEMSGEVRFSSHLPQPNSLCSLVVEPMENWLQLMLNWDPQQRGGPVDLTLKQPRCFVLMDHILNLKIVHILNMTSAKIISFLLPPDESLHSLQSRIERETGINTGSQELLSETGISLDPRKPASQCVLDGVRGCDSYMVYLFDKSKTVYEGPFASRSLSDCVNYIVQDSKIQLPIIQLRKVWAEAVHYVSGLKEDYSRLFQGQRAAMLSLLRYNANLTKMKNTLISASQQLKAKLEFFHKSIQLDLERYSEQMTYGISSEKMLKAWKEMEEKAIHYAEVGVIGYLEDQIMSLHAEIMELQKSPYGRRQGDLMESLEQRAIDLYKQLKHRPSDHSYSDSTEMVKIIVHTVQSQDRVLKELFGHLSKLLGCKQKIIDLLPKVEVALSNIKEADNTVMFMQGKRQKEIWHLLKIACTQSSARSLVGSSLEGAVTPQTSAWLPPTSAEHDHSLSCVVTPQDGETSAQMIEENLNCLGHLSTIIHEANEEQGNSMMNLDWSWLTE
# [7] = target: T2, Inhibitor of nuclear factor kappa-B kinase subunit alpha (Homo sapiens); settings: at 1 µM
# [8] = target: T3, Inhibitor of nuclear factor kappa-B kinase subunit beta (Homo sapiens) (UniProt O14920); settings: at 0.1 µM
# T3 sequence (whole entry): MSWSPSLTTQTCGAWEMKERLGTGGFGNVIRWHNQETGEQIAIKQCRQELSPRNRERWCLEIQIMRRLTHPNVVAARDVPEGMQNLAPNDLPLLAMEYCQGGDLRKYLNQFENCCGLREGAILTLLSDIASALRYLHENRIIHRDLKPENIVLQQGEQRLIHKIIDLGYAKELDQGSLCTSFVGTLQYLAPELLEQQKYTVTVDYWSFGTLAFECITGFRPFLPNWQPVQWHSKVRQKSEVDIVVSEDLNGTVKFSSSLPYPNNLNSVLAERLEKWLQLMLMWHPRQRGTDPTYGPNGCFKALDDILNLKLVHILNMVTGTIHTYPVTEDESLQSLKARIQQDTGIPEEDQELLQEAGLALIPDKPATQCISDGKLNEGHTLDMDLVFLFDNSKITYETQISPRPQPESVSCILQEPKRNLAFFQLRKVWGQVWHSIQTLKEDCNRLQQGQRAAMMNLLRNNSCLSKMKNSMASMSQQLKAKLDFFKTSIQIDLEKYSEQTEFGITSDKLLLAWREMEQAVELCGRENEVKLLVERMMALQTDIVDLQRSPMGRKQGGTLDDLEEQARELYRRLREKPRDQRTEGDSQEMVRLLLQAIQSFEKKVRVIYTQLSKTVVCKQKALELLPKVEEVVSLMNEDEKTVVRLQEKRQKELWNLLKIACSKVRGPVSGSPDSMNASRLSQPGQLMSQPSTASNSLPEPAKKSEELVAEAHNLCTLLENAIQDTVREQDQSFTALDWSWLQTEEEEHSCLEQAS
# [9] = target: T3, Inhibitor of nuclear factor kappa-B kinase subunit beta (Homo sapiens); settings: at 1 µM
# Casein kinase II subunit alpha (Homo sapiens), sequence (P68400 whole entry, looked up): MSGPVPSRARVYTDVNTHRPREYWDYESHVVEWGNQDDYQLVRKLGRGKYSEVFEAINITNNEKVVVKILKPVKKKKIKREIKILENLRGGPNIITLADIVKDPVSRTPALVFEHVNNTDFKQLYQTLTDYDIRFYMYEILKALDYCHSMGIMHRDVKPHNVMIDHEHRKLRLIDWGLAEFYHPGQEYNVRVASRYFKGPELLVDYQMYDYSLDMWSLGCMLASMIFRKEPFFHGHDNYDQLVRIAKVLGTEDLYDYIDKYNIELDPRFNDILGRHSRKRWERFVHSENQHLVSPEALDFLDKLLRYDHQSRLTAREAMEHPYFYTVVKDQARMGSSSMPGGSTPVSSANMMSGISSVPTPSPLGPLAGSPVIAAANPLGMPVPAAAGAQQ
# Sphingosine kinase 1 (Homo sapiens), sequence (Q9NYA1 whole entry): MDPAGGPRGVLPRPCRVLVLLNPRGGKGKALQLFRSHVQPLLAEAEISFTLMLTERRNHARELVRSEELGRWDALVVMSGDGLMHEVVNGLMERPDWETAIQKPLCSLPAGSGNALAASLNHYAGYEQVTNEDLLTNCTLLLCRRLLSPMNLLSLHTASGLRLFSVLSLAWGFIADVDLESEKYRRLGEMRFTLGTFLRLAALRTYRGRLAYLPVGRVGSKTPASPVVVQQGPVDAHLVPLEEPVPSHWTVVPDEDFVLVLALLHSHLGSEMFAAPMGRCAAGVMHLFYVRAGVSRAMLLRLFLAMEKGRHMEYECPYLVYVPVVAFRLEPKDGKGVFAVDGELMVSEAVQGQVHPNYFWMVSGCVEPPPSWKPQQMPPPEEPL
smiles,measurement,setting,value
C/C(Nc1ccc(S(N)(=O)=O)cc1)=C1/C(=O)Nc2ccccc21,inhibition,[1],2.7%
same,inhibition,[2],0.02%
same,inhibition,[3],0.53%
same,inhibition,[4],-0.1%
same,inhibition,[5],7.42%
same,inhibition,[6],4.91%
same,inhibition,[7],2.59%
same,inhibition,[8],-0.76%
same,inhibition,[9],1.17%

# — ChEMBL document CHEMBL1961873, “Compounds: GSK PKIS; Assays: Nanosyn kinase panel” (2012)
